In ChEMBL document CHEMBL3988442, “University of Dundee, Small-Polar-MMV Screening Library” (2021) one finds Percent Effect data, which are given here for twelve compounds.

Common to all, as to set-up: scale not given: direction of the effect not stated beside the values
The target of test [1] is Protein translocase subunit SecA (Escherichia coli (strain K12)) (UniProt P10408). Put plainly: Assay to Identify E. coli SecA ATPase Inhibitors. The test is classed as functional. Conditions: 30 µM.
In test [2] the target is T1, Ubiquitin-activating enzyme e1, putative (Leishmania donovani (strain BPK282A1)) (UniProt E9BSI1).
T1 sequence (whole entry): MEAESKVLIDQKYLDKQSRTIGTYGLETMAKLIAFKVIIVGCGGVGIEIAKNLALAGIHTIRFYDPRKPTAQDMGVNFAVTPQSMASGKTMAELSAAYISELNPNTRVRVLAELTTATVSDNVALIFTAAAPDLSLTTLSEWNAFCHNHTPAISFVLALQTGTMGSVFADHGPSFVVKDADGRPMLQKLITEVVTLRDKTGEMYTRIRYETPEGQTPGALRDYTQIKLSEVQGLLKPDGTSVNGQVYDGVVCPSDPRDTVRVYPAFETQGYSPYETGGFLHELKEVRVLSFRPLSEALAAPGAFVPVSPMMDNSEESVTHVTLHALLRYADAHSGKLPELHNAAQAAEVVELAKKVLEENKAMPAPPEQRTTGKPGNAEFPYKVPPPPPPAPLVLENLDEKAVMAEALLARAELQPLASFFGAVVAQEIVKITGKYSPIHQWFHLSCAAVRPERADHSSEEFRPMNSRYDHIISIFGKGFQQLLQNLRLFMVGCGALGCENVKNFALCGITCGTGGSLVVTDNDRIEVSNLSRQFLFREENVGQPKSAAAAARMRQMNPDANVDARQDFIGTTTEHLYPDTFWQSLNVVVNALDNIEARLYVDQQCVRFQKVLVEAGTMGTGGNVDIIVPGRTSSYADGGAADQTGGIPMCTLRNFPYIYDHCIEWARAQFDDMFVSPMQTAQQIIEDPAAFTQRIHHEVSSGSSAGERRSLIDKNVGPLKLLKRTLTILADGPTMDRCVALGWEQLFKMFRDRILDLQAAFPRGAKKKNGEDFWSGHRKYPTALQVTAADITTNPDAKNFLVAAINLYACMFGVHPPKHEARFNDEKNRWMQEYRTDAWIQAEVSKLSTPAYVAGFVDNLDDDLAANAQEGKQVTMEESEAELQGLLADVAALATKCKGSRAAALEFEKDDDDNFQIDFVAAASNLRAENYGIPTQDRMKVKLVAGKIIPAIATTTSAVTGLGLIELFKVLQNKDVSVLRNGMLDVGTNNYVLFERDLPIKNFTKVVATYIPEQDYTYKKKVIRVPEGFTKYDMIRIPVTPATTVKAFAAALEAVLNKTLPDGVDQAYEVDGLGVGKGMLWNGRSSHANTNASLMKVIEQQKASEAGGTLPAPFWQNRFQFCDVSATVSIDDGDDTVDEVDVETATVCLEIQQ
Put plainly: Leishmania donovani Ubiquitin Activating Enzyme (LdE1). The test is classed as functional. Particulars: 30 µM.

The target of test [3] is Sialic acid-binding Ig-like lectin 9 (Homo sapiens) (UniProt Q9Y336). Put plainly: Hs-Siglec9 ALPHAscreen SOP 20170721. Particulars: 10 µM.
For the next test, the system named is Trypanosoma cruzi. In words: Trypanosoma cruzi phosphomannomutase and mannose-1-phosphate guanylyltransferase assay. Type of test: functional. Conditions: 10 µM.
Test [4] concerns the target T2, Arginase-2, mitochondrial (Homo sapiens) (UniProt P78540).
T2 sequence (whole entry): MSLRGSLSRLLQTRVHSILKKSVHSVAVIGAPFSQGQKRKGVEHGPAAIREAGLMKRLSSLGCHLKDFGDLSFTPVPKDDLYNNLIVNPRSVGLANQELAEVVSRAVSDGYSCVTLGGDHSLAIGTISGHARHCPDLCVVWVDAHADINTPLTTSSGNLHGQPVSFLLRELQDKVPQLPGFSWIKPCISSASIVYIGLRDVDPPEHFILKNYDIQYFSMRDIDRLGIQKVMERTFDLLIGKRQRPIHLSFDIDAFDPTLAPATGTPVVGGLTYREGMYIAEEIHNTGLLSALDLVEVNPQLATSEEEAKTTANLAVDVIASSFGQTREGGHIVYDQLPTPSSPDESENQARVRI
Put plainly: in vitro enzyme assay to detect the production of urea directly proportional to the activity of Arginase II. Also: in the data most compounds retested in dose-response had high values. Particulars: 33.3 µM. The test is classed as functional.

For test [5], the target named is T3, Proteasome subunit beta (Trypanosoma cruzi) (UniProt O96673).
T3 sequence (whole entry): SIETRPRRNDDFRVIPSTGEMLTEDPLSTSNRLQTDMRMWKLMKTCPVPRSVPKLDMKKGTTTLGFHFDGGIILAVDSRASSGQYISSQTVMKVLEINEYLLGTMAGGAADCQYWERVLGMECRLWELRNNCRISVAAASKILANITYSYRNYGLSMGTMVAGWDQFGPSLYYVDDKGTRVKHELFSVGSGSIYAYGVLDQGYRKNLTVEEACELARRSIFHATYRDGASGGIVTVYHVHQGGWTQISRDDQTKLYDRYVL
In words: Trypanosoma cruzi proteasome chymotrypsin-like activity (TcProtChymo) assay. Also: in the data most compounds retested in dose-response had high values. The test is classed as functional. Conditions: 9.37 µM.

The species entered for the next test is Homo sapiens. In words: To identify inhibition of the IFN signalling (Jak-Stat) pathway via expression of an eGFP reporter gene under the control of an IFN-stimulated response element (ISRE) containing MxA promoter. Type of test: functional. Conditions: 30 µM.
The target in test [6] is T4, Tyrosyl-tRNA synthetase, putative (Trypanosoma cruzi (strain CL Brener)) (UniProt Q4DSP6).
T4 sequence (whole entry): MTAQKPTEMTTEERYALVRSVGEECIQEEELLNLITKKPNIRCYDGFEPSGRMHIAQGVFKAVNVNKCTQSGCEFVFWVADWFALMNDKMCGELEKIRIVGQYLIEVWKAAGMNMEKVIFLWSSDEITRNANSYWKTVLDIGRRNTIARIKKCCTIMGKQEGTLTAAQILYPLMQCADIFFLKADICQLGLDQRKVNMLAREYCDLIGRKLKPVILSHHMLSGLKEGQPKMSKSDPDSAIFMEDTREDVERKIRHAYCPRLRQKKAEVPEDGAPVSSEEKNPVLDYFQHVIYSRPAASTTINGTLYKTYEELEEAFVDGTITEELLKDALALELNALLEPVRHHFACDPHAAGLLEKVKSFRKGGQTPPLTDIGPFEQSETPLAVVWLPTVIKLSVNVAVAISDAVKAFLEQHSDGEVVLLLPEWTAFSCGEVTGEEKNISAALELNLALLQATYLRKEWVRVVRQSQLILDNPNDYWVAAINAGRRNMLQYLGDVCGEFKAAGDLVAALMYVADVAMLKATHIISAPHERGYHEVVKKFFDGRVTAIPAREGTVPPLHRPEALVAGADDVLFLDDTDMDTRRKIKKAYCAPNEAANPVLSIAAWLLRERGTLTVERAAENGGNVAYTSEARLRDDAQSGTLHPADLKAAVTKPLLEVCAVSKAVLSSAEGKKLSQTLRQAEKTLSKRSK
Put plainly: Trypanosoma cruzi tyrosyl tRNA synthetase (TcYRS) _High Tyrosine SOP. Also: in the data most compounds retested in dose-response had high values. Type of test: functional. Conditions: 30 µM.

Test [7] deals with T4, Tyrosyl-tRNA synthetase, putative (Trypanosoma cruzi (strain CL Brener)). In words: Trypanosoma cruzi tyrosyl tRNA synthetase (TcYRS) SOP. Type of test: functional. Conditions: 30 µM.
Test [8] deals with Chromo domain-containing protein 1 (Saccharomyces cerevisiae (strain ATCC 204508 / S288c) (Baker's yeast)) (UniProt P32657). In words: ScCHD-1 Enzyme Inhibition Assay. Also: in the data most compounds retested in dose-response had high values. Type of test: functional. Conditions: 30 µM.

For part of these data: Measured potencies and affinities stand elsewhere.

Chain of Sialic acid-binding Ig-like lectin 9 (Homo sapiens) (Q9Y336 whole entry): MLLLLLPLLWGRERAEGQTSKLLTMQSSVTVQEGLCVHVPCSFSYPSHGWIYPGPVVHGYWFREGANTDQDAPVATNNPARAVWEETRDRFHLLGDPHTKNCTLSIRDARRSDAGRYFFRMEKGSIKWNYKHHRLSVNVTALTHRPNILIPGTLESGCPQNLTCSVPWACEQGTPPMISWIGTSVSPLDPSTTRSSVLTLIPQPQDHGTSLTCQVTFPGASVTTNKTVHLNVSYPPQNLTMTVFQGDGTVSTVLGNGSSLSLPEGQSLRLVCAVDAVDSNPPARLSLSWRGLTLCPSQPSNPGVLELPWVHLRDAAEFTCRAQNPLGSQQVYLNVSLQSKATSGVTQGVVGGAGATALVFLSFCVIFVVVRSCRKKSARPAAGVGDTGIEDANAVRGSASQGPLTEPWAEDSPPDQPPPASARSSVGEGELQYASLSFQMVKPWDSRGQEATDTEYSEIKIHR
Chain of Chromo domain-containing protein 1 (Saccharomyces cerevisiae (strain ATCC 204508 / S288c) (Baker's yeast)) (P32657 whole entry, the tested form may be a part): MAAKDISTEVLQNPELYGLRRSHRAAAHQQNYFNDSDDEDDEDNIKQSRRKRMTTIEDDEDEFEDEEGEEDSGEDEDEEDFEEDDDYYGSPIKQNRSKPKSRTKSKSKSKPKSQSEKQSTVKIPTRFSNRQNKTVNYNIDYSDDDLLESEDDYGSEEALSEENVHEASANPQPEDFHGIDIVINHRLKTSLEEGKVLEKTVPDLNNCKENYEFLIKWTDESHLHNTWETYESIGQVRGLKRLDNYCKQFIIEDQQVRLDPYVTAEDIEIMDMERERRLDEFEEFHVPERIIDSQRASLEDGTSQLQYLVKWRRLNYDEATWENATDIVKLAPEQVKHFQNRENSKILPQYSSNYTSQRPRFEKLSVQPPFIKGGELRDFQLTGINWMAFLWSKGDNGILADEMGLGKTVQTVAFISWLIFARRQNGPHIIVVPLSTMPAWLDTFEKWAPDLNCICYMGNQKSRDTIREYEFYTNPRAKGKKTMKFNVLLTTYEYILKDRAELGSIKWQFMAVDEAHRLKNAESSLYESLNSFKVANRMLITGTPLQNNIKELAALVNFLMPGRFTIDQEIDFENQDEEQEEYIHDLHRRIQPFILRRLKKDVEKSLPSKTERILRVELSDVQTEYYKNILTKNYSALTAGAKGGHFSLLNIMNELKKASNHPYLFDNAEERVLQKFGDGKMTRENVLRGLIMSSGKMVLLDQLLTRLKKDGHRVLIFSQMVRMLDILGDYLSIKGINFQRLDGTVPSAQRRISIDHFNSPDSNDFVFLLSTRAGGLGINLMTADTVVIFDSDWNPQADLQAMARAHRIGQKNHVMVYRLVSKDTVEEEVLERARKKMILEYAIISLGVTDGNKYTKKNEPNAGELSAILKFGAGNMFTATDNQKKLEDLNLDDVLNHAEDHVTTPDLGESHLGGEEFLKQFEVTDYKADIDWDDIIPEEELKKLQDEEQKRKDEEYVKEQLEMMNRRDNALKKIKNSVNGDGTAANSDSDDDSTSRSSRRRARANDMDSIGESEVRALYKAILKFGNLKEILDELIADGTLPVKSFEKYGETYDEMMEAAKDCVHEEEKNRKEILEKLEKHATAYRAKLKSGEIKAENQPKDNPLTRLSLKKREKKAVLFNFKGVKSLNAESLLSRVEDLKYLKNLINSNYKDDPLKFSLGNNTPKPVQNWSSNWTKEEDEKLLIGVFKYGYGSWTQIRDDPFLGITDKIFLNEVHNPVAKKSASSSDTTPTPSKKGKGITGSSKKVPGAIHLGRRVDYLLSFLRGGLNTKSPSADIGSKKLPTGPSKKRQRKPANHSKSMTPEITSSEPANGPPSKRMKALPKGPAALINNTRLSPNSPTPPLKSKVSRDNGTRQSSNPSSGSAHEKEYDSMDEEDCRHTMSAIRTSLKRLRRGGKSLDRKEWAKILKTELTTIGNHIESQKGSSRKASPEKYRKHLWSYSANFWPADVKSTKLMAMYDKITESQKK
Chain of Protein translocase subunit SecA (Escherichia coli (strain K12)) (P10408 whole entry): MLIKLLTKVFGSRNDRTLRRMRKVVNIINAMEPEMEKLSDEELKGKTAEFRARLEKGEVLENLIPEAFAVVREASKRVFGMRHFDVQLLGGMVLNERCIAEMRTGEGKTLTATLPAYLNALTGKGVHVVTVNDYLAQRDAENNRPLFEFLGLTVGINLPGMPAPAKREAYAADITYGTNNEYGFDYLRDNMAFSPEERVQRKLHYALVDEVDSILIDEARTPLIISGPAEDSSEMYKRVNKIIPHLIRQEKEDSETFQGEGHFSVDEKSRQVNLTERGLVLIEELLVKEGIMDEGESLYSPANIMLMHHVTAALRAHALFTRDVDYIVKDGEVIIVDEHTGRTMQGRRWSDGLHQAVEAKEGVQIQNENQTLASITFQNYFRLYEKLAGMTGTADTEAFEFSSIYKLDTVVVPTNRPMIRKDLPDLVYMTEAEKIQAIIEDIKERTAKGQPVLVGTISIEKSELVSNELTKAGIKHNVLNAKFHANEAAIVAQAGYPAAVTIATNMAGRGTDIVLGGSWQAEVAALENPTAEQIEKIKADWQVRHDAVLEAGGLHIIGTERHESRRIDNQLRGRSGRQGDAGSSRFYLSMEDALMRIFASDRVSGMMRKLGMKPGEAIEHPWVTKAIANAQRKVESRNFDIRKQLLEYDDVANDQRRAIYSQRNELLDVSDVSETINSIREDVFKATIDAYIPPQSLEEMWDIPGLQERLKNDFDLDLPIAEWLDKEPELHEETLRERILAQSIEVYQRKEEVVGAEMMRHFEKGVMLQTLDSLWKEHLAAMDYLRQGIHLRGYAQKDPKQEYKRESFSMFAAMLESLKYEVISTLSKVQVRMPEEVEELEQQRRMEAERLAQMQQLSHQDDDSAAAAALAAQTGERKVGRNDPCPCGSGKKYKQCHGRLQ

Turning to `C[C@@H]1CN(C(=O)c2cccs2)C[C@]12CCN(CCN(C)C)C2=O`, the Percent Effect is -6.68% in test [1]; 9.09% in [2]; 2.17% in test [3]; -6.57% in the test on Trypanosoma cruzi; 0.457% in test [4]; 9.87% in test [5]. Further, the Percent Effect in the test listed under Homo sapiens is 18%; in [6] it was 0.966%; in test [7], -5%; in test [8], -8.48%.

With `Cc1cccc(-c2noc(CN3CCCC3Cn3cccn3)n2)c1` (stereo not given), the Percent Effect in test [1] was -4.47%; in [2], -13.3%; in test [3], 4.15%; in the test with Trypanosoma cruzi, 2.81%; in test [4], -0.887%; in test [5], 9.07%. The Percent Effect is 35.3% in the test listed under Homo sapiens, 1.58% in test [6], 2.56% in [7] and -6.03% in [8].

As to `CCCN1CCCn2nc(CNS(=O)(=O)c3ccc(C)cc3)cc2C1`, the Percent Effect in test [1] is -8.28%; in test [2], 2.7%; in test [3], 2.48%; in the test on Trypanosoma cruzi, -5.72%; in test [4] it was -3.85%; in test [5], 10.3%. The Percent Effect was 5.89% in the test filed under Homo sapiens, 3.72% in [6], 9.76% in test [7] and -1.82% in test [8].

As for `Cc1nc(O)c2nnn(C[C@H]3CCCN3C(=O)C(C)(C)C)c2n1`, the Percent Effect in test [1] was -2.69%; in test [2], 12%; in [3], 5.82%; in the test on Trypanosoma cruzi, -2.37%; in test [4] it was -1.33%; in test [5], 7.88%. Also, the Percent Effect in the test filed under Homo sapiens is 12.7%; in test [6] it was 5.29%; in [7] it was 10%; in test [8], -20.8%.

With `COc1cccc(-n2nnc(C(=O)N3CCNC(=O)C3)c2C)c1`, the Percent Effect is -4.4% in test [1]; 15.4% in test [2]; -22.9% in test [3]; 9.11% in the test with Trypanosoma cruzi; 0.41% in test [4]; 8.96% in [5]. The Percent Effect in the test filed under Homo sapiens was 16%; in test [6] it was 5.26%; in test [7], 25.3%; in test [8], 22.3%.

On to `CN(C)S(=O)(=O)N1CC[C@]2(C[C@H](Oc3ncccc3F)CO2)C1`, for which the Percent Effect in [1] is -1.29%; in test [2], 1.3%; in test [3], 10.8%; with Trypanosoma cruzi, 0.0974%; in test [4] it was 0%; in test [5], 1.15%. The Percent Effect is -1.45% in the test listed under Homo sapiens, 4.74% in test [6], 5.13% in test [7] and 14.3% in [8].

Regarding `COCCc1noc(CNC2CCSC2)n1` (stereo not given), the Percent Effect in test [1] is -5.2%; in test [2], 5.41%; in [3], 11.7%; in the test with Trypanosoma cruzi, 7.66%; in test [4], 1.75%; in [5], 9.93%. Further, the Percent Effect was -4.93% in the test filed under Homo sapiens, 5.85% in test [6], 17.1% in [7] and -3.46% in test [8].

Regarding `CCc1ncc2c(n1)CN(CC(=O)Nc1ccc(Cl)cn1)CC2`, the Percent Effect in test [1] is -4.26%; in test [2] it was -2.67%; in [3] it was 4.13%; in the test with Trypanosoma cruzi it was 1.21%; in [4] it was 2.66%; in [5] it was 4.83%. For the same compound, the Percent Effect in the test filed under Homo sapiens is 4.95%; in [6], 8.95%; in test [7], 7.69%; in test [8], -9.89%.

With `Cc1nc(CN(C)C2CCN(Cc3ccc4ccccc4n3)C2)no1` (stereo not given), the Percent Effect is 0.184% in [1]; -5.2% in test [2]; -6.12% in test [3]; 7.28% in the test with Trypanosoma cruzi; -9.22% in test [4]; 20.4% in test [5]. The Percent Effect in the test listed under Homo sapiens was 10.1%; in test [6], 21.6%; in test [7], 30.6%; in test [8], -10.1%.

Consider `O=C1CCC2(CCN(Cc3ccc(F)cc3)CC2)N1Cc1ccccc1`, for which the Percent Effect in test [1] was -4.42%; in [2] it was 3.9%; in [3] it was -4.8%; in the test on Trypanosoma cruzi, -2.63%; in test [4], -0.913%; in [5], 9.7%. For the same compound, the Percent Effect is 1.33% in the test filed under Homo sapiens, 5.8% in [6], 7.5% in test [7] and -4.62% in test [8].

With `CCc1cc(C(F)(F)F)c2c(C)nn(CC(=O)O)c2n1`, the Percent Effect was 2.1% in test [1]; 9.33% in [2]; -6.26% in test [3]; -4.14% in the test with Trypanosoma cruzi; 9.29% in test [4]; 11% in test [5]. Besides, the Percent Effect in the test filed under Homo sapiens was 15.7%; in test [6] it was 1.06%; in test [7], 10%; in test [8], -20.4%.

Turning to `CCc1nc(CN2CCN(C(=O)C3CCCCC3)CC2)cs1`, the Percent Effect in test [1] was -3.52%; in test [2], 17.9%; in test [3], -8.26%; in the test with Trypanosoma cruzi it was 7.23%; in test [4], 1.64%; in test [5] it was 8.28%. In addition, the Percent Effect is 12% in the test listed under Homo sapiens, 5.26% in [6], 20.5% in [7] and -7.32% in [8].
